The nature of experiment [1]: viability loss in pontine glioma line – cell-based, SU-DIPG-XXV, MIPE5.0, CellTiter-Glo, qHTS, dose response (AID 1347065; cut-off not given, nearly all actives have AC50 up to about 26 µM;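 also: cells exposed to compound for 48 hours before ATP readout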). The conditions noted are these: CellTiter-Glo ATP luminescence.
The nature of experiment [2]: ovarian cancer cell viability with rucaparib, profiling panel, oncology-focused library, rucaparib conditional (AID 1508598). The conditions noted are these: patient-derived ovarian cancer cells, CellTiter-Glo viability, 144 h, stronger effect = lower value.
Experiment [3] in a line: stimulators of nuclear beta-catenin in C2C12, primary screen, imaging, WNT3A-conditioned medium, mouse C2C12, NPC library (AID 1117326; in the data active = nuclear beta-catenin stimulation mostly above about 4.2%, no sharp cut-off; inactive = mostly below about 10%). The settings on record: stronger effect = higher value.
Experiment [4] in a line: stimulators of insulin release from INS-1E, primary screen, cell-based, 5 mM glucose, NPC library (AID 1117329;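 active = compound raises insulin release from rat beta cells at 5 mM glucose, no numeric limit stated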). The conditions noted are these: rat INS-1E insulin secretion, at 10 µM, stronger effect = higher value.
A short description of experiment [5]: growth inhibition of GSK3B-pretreated HCT116 cells – cell-based, CellTiter-Glo, 0.2 to 20 µM (AID 1117336;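 active = compounds lowering colon cancer cell viability after pretreatment blocking the GSK3B kinase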). The conditions noted are these: HCT116 viability after GSK3B inhibitor, at 20 µM, stronger effect = higher value. Background: In ATP-based viability assays light output follows the ATP content of the culture.
Experiment [6] can be described thus: inhibition of endothelial tube formation, primary screen, imaging, VEGF stimulated, CD31 staining, tube area, NPC library (AID 1117340;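 active = compound that reduces growth-factor-driven endothelial tube area in a mixed cell culture, no cutoff stated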). The conditions noted are these: VEGF-stimulated ADSC/ECFC co-culture, at 10 µM, stronger effect = higher value.
Experiment [7] in a line: glucagon-like peptide 1 release enhancers, primary assay, NCI-H716 cell line, NPC library (AID 1117341;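 active = compound raises GLP1 secretion from the human gut endocrine cells, with no numeric limit stated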). The conditions noted are these: NCI-H716 cells, at 10 µM, stronger effect = higher value.
Experiment [8] in a line: HCT116 colon cancer cell growth inhibition, primary screen, CellTiter-Glo luminescence, NPC library (AID 1117342;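 active = compounds that lower survival of HCT116 colon cancer cells in the luminescence readout, no numeric limit stated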). The conditions noted are these: at 20 µM (top of the series).
Experiment [9] is described as follows: CellTiter-Glo luminescent readout of SW480 viability loss, NPC library primary (AID 1117343;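 active = compounds that lower viability of the colon cancer cells in the luminescence readout, with no numeric limit stated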). The conditions noted are these: CellTiter-Glo luminescence; at 20 µM (top of the series) unless noted.
Experiment [10] in a line: decreased DLD-1 cellular survival, CellTiter-Glo luminescent readout, NPC compound collection, primary HTS (AID 1117346;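 active = compounds that lower survival of DLD-1 colon cancer cells in the luminescence readout, no cutoff given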). The conditions noted are these: DLD-1 viability, CellTiter-Glo luminescence; at 20 µM (top of the series).
In experiment [11] the test system is Aerobactin synthetase IucA (Klebsiella pneumoniae). Put plainly: IucA aerobactin synthetase inhibitors, biochemical, Tocris library, absorbance (AID 1345561; call rule not given here;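 also: 100% = enzyme without compound and 0% = no enzyme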). The conditions noted are these: purified IucA enzyme assay, absorbance (OD) read-out; stronger effect = lower value;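 tested at 8 µM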.
The nature of experiment [12]: sensitizers of A549 cells to miR-34 induction, primary screen, imaging, A549 dox-inducible miR-34, nuclei and caspase counts (AID 1347080;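 active = compounds whose cell count with miR-34 switched on is under 0.7 times the count with it off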). The conditions noted are these: A549 miR-34 inducible, Hoechst nuclei count, 48 h.
A short description of experiment [13]: viability rescue of complex I mutant cybrids, primary screen, cell-based, galactose medium, ATP luminescence (AID 1645843;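 active = z-score of at least 1.8 in each of two replicates, scored against plate mean and spread of sample wells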;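 also: positive z means more ATP and so rescue of galactose-driven cybrid death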). The conditions noted are these: complex I mutant cybrid cells, 72 h, stronger effect = higher value.
Setting [14] is: at 0.000305 µM, OCI-C5x cells, with rucaparib 10 µM, 100% = cells with rucaparib alone.
Where [15] appears, read: at 0.000305 µM, OCI-C5x cells, without rucaparib.
The mark [16] stands for this setting: at 0.000305 µM, OCI-P5x cells, with rucaparib 20 µM, 100% = cells with rucaparib alone.
The mark [17] stands for this setting: at 0.000305 µM, OCI-P5x cells, without rucaparib.
[18] abbreviates: at 0.00122 µM, OCI-C5x cells, with rucaparib 10 µM, 100% = cells with rucaparib alone.
Where [19] appears, read: at 0.00122 µM, OCI-C5x cells, without rucaparib.
[20] abbreviates: at 0.00122 µM, OCI-P5x cells, with rucaparib 20 µM, 100% = cells with rucaparib alone.
The mark [21] stands for this setting: at 0.00122 µM, OCI-P5x cells, without rucaparib.
[22] abbreviates: at 0.00488 µM, OCI-C5x cells, with rucaparib 10 µM, 100% = cells with rucaparib alone.
Where [23] appears, read: at 0.00488 µM, OCI-C5x cells, without rucaparib.
Where [24] appears, read: at 0.00488 µM, OCI-P5x cells, with rucaparib 20 µM, 100% = cells with rucaparib alone.
Where [25] appears, read: at 0.00488 µM, OCI-P5x cells, without rucaparib.
Setting [26] is: at 0.0195 µM, OCI-C5x cells, with rucaparib 10 µM, 100% = cells with rucaparib alone.
Where [27] appears, read: at 0.0195 µM, OCI-C5x cells, without rucaparib.
Where [28] appears, read: at 0.0195 µM, OCI-P5x cells, with rucaparib 20 µM, 100% = cells with rucaparib alone.
Where [29] appears, read: at 0.0195 µM, OCI-P5x cells, without rucaparib.
Setting [30] is: at 0.0781 µM, OCI-C5x cells, with rucaparib 10 µM, 100% = cells with rucaparib alone.
[31] abbreviates: at 0.0781 µM, OCI-C5x cells, without rucaparib.
The mark [32] stands for this setting: at 0.0781 µM, OCI-P5x cells, with rucaparib 20 µM, 100% = cells with rucaparib alone.
[33] abbreviates: at 0.0781 µM, OCI-P5x cells, without rucaparib.
Where [34] appears, read: at 0.313 µM, OCI-C5x cells, with rucaparib 10 µM, 100% = cells with rucaparib alone.
The mark [35] stands for this setting: at 0.313 µM, OCI-C5x cells, without rucaparib.
Where [36] appears, read: at 0.313 µM, OCI-P5x cells, with rucaparib 20 µM, 100% = cells with rucaparib alone.
Setting [37] is: at 0.313 µM, OCI-P5x cells, without rucaparib.
Setting [38] is: at 1.25 µM, OCI-C5x cells, with rucaparib 10 µM, 100% = cells with rucaparib alone.
The mark [39] stands for this setting: at 1.25 µM, OCI-C5x cells, without rucaparib.
[40] abbreviates: at 1.25 µM, OCI-P5x cells, with rucaparib 20 µM, 100% = cells with rucaparib alone.
Where [41] appears, read: at 1.25 µM, OCI-P5x cells, without rucaparib.
Where [42] appears, read: at 5 µM, OCI-C5x cells, with rucaparib 10 µM, 100% = cells with rucaparib alone.
[43] abbreviates: at 5 µM, OCI-C5x cells, without rucaparib.
Setting [44] is: at 5 µM, OCI-P5x cells, with rucaparib 20 µM, 100% = cells with rucaparib alone.
Setting [45] is: at 5 µM, OCI-P5x cells, without rucaparib.

The values that follow come from PubChem BioAssay.

Several values for one entry are separate records, joined by “and”; a condition that tells them apart may be missing. Equal entries are not always repeated. Results filed as inconclusive are left out. Activity calls are given as the source filed them.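 The calls were made as follows, unless noted: active = normalized viability below 100% at a tested concentration; inactive = the rest.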

For orientation: AC50 means the midpoint of the concentration-response curve, whichever way the signal moves. Consider `CC1=C(/C=C/C(C)=C/C=C/C(C)=C/C(=O)Nc2ccc(O)cc2)C(C)(C)CCC1`, for which the AC50 in experiment [1] is 14.8 µM (active).

For the compound `CCOCC(O)COc1ccc(NC(=O)CC[S+](C)C)cc1` (stereo unspecified), in experiment [1], the call was inactive.

The term viability denotes a read-out of living cells in per cent, often relative to untreated cells. For the compound `Nc1nc(Cl)nc2c1ncn2[C@@H]1O[C@H](CO)[C@@H](O)[C@@H]1F`, the viability in [2] (setting [14]) was 115% (inactive); in [2] (setting [15]), 107% (inactive); in [2] (setting [16]), 116% (inactive); in experiment [2] (setting [17]), 113% (inactive); in experiment [2] (setting [18]), 118% (inactive); in experiment [2] (setting [19]) it was 113% (inactive). The viability is 112% (inactive) in experiment [2] (setting [20]); 109% (inactive) in experiment [2] (setting [21]); 116% (inactive) in [2] (setting [22]); 110% (inactive) in [2] (setting [23]); 115% (inactive) in [2] (setting [24]); 118% (inactive) in [2] (setting [25]). Also, the viability is 113% (inactive) in experiment [2] (setting [26]); 112% (inactive) in [2] (setting [27]); 111% (inactive) in experiment [2] (setting [28]); 95% (active) in [2] (setting [29]); 98% (active) in experiment [2] (setting [30]); 78.6% (active) in [2] (setting [31]). Besides, the viability in [2] (setting [32]) was 111% (inactive); in [2] (setting [33]), 84.8% (active); in experiment [2] (setting [34]) it was 24% (active); in experiment [2] (setting [35]), 24.6% (active); in experiment [2] (setting [36]) it was 57.8% (active); in experiment [2] (setting [37]) it was 29.3% (active). Besides, the viability is 22.5% (active) in experiment [2] (setting [38]); 23.9% (active) in experiment [2] (setting [39]); 42.3% (active) in [2] (setting [40]); 20.5% (active) in experiment [2] (setting [41]); 19.1% (active) in experiment [2] (setting [42]); 19.7% (active) in experiment [2] (setting [43]). Besides, the viability was 36.1% (active) in [2] (setting [44]) and 18.2% (active) in experiment [2] (setting [45]).

As for `Nc1ncn([C@H]2C[C@H](O)[C@@H](CO)O2)c(=O)n1`, the viability in experiment [2] (setting [14]) was 122% (inactive); in [2] (setting [15]), 112% (inactive); in [2] (setting [16]), 104% (inactive); in experiment [2] (setting [17]), 112% (inactive); in [2] (setting [18]) it was 111% (inactive); in [2] (setting [19]), 107% (inactive). In addition, the viability is 111% (inactive) in [2] (setting [20]); 103% (inactive) in [2] (setting [21]); 113% (inactive) in [2] (setting [22]); 112% (inactive) in experiment [2] (setting [23]); 99.8% (active) in experiment [2] (setting [24]); 95.8% (active) in experiment [2] (setting [25]). Besides, the viability is 103% (inactive) in experiment [2] (setting [26]); 108% (inactive) in experiment [2] (setting [27]); 82.8% (active) in experiment [2] (setting [28]); 95.2% (active) in experiment [2] (setting [29]); 101% (inactive) in experiment [2] (setting [30]); 107% (inactive) in experiment [2] (setting [31]). Further, the viability in experiment [2] (setting [32]) was 96.6% (active); in experiment [2] (setting [33]), 88.3% (active); in [2] (setting [34]), 85.8% (active); in experiment [2] (setting [35]), 88.1% (active); in experiment [2] (setting [36]), 84.8% (active); in experiment [2] (setting [37]) it was 68.4% (active). In addition, the viability in [2] (setting [38]) was 80.4% (active); in [2] (setting [39]), 80% (active); in experiment [2] (setting [40]), 68.8% (active); in [2] (setting [41]), 61.9% (active); in experiment [2] (setting [42]) it was 49.1% (active); in experiment [2] (setting [43]) it was 63.2% (active). Moreover, the viability in experiment [2] (setting [44]) is 57.9% (active); in experiment [2] (setting [45]), 46.9% (active).

Broadly, the remaining activity is the signal under treatment as a percentage of the control signal. Turning to `CCn1ccnc1CC1COc2ccccc2O1` (stereo unspecified), the nuclear beta-catenin stimulation in experiment [3] (at 10 µM) is 1.8% (inactive); in [3] (stimulation, at 2 µM), 0.3%. Also, in experiment [4], the insulin secretion stimulation is -3.2% (inactive). The viability decrease in [5] is -16.7% (inactive). Also, the tube area decrease in [6] was -3.6% (inactive). Further, in experiment [7], the GLP1 secretion stimulation was 0% (inactive). Besides, in experiment [8], the inhibition of viability was 1.63% (inactive). Moreover, the viability decrease (inhibition) in experiment [9] is 7.7% (inactive); in experiment [10] it was -5.9% (inactive). Also, the remaining activity in [11] was 82.4% (inactive). Also, the fold change in experiment [12] (stronger effect = lower value, cell number ratio, induced over uninduced) was 1.08 (inactive) and 0.969 (inactive); in experiment [12] (measured here: relative caspase fold change +Dox/-Dox), 1.15 and 0.987. In addition, the cell count was 10600 and 8940 in experiment [12] (measured here: total cells with miR-34 induction, stronger effect = lower value); 9870 and 9220 in [12] (measured here: total cells without miR-34 induction). Moreover, the z-score in experiment [13] is 0.675 (inactive) and 1.33 (inactive).
